In the supplement of paper PMC12350171:
Structures can show the parent of a compound that is named as a salt. Unmarked numbers belong to inactive results.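 How the source made its calls: active = AUC significantly below DMSO controls by Student t-fit with adjusted P under 0.01; inactive = not significantly reduced.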

The molecules below were run on Haemophilus parainfluenzae (assay: growth AUC normalised to DMSO control (fraction of control); higher = less growth inhibition, active = hit call of the paper). Settings: 20 µM.
How it was run: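 For the AUC endpoint, growth curves were integrated by the trapezoidal rule up to the exponential-to-stationary transition and normalised to DMSO controls on the same plate. The curves came from OD578 readings taken hourly for 24 h, in three biological replicates. Pathogens had been passaged anaerobically twice and inoculated at an OD578 of 0.01 into pre-reduced mGAM plates carrying 20 μM compound and 1% DMSO, sealed with breathable membranes. Medium for Haemophilus parainfluenzae also contained hemin and NAD.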

Row | SMILES | growth AUC normalised to DMSO control
1 | NCCc1cc[nH]n1 [Betazole hydrochloride] | 1
2 | CN1CCC(=C2c3ccccc3CCc3sccc32)CC1 [Pizotifen malate] | 0.936
3 | CCN(CCO)CCCC(C)Nc1ccnc2cc(Cl)ccc12 (centres undefined) [Hydroxychloroquine sulfate] | 1
4 | CCc1c(C)[nH]c2c1C(=O)C(CN1CCOCC1)CC2 (centres undefined) [Molindone hydrochloride] | 1.01
5 | COc1cc([S+](C)[O-])ccc1-c1nc2cccnc2[nH]1 (centres undefined) [Sulmazole] | 1
6 | CCCc1cc(C(N)=S)ccn1 [Prothionamide] | 1.04
7 | CC(C)(S)C(N)C(=O)O (racemic) [D,L-Penicillamine] | 0.981
8 | CC(C)N1CCN(c2ccc(OCC3COC(Cn4cncn4)(c4ccc(Cl)cc4Cl)O3)cc2)CC1 (centres undefined) [Terconazole] | 1.03
9 | COc1cccc2c1C(=O)c1c(O)c3c(c(O)c1C2=O)C[C@@](O)(C(=O)CO)C[C@@H]3O[C@H]1C[C@H](N)[C@H](O)[C@H](C)O1 [Doxorubicin hydrochloride] | 0.979
10 | CCCOc1cc(N)ccc1C(=O)OCCN(CC)CC [Propoxycaine hydrochloride] | 1.04
11 | N=C(N)NCCN1CCCCCCC1 [Guanethidine sulfate] | 1.03
12 | Nc1nc2n[nH]nc2c(=O)[nH]1 [Azaguanine-8] | 0.992
13 | NS(=O)(=O)c1cc(C(=O)O)c(NCc2ccco2)cc1Cl [Furosemide] | 1
14 | CC(C)(C)c1ccc(C(O)CCCN2CCC(C(O)(c3ccccc3)c3ccccc3)CC2)cc1 (centres undefined) [Terfenadine] | 0.88
15 | CCCCOc1cc(C(=O)OCCN(CC)CC)ccc1N [Benoxinate hydrochloride] | 1.01
16 | CCN(CC)CCOc1ccc(C(=C(Cl)c2ccccc2)c2ccccc2)cc1 [(Z,E) Clomiphene citrate] | 1.02
17 | Cc1cn([C@H]2C[C@H](N=[N+]=[N-])[C@@H](CO)O2)c(=O)[nH]c1=O [Zidovudine] | 0.581 (active)
18 | C#C[C@]1(OC(C)=O)CC[C@H]2[C@@H]3CCC4=CC(=NO)CC[C@@H]4[C@H]3CC[C@@]21CC (mixture of isomers) [Norgestimate] | 0.908
19 | CN(C)CCn1nnnc1SCC1=C(C(=O)O)N2C(=O)[C@@H](NC(=O)Cc3csc(N)n3)[C@H]2SC1 [Cefotiam hydrochloride] | 0.0401 (active)
20 | CCOCCn1c(N2CCCN(C)CC2)nc2ccccc21 [Emedastine difumarate] | 1

Row | SMILES | growth AUC normalised to DMSO control
21 | Clc1ccc(C(Cn2ccnc2)OCc2c(Cl)cccc2Cl)c(Cl)c1 (centres undefined) [Isoconazole] | 0.972
22 | Cc1nnc(NS(=O)(=O)c2ccc(N)cc2)s1 [Sulfamethizole] | 0.903
23 | Cc1ncc(C[n+]2csc(CCO)c2C)c(N)n1 [Thiamine hydrochloride] | 0.964
24 | CC[C@H]1OC(=O)[C@H](C)[C@@H](O[C@H]2C[C@@](C)(OC)[C@@H](O)[C@H](C)O2)[C@H](C)[C@@H](O[C@@H]2O[C@H](C)C[C@H](N(C)C)[C@H]2O)[C@](C)(O)C[C@@H](C)/C(=N\OCOCCOC)[C@H](C)[C@@H](O)[C@]1(C)O [Roxithromycin] | 0.1 (active)
25 | CCOC(=O)NNc1nncc2ccccc12 [Todralazine hydrochloride] | 1.01
26 | O=C(c1ccc(OCCN2CCCCC2)cc1)c1c(-c2ccc(O)cc2)sc2cc(O)ccc12 [Raloxifene hydrochloride] | 0.974
27 | CCOC(=O)C1=C(C)NC(C)=C(C(=O)OCC)C1c1ccccc1/C=C/C(=O)OC(C)(C)C [Lacidipine] | 1.01
28 | CC[C@H](C)[C@H](N)C1=N[C@H](C(=O)N[C@@H](CC(C)C)C(=O)N[C@H](CCC(=O)O)C(=O)N[C@H](C(=O)N[C@H]2CCCCNC(=O)[C@H](CC(N)=O)NC(=O)[C@@H](CC(=O)O)NC(=O)[C@H](Cc3cnc[nH]3)NC(=O)[C@@H](Cc3ccccc3)NC(=O)[C@H]([C@@H](C)CC)NC(=O)[C@@H](CCCN)NC2=O)[C@@H](C)CC)CS1 [Bacitracin] | 0.999
29 | Oc1ccc(OCc2ccccc2)cc1 [Monobenzone] | 0.902
30 | CC1(C)NC(=O)N(c2ccc([N+](=O)[O-])c(C(F)(F)F)c2)C1=O [Nilutamide] | 0.977
31 | CNCCC(Oc1ccc(C(F)(F)F)cc1)c1ccccc1 (centres undefined) [Fluoxetine hydrochloride] | 1
32 | Cn1c(=O)c2c(ncn2CC(=O)O)n(C)c1=O [Acefylline] | 0.969
33 | O=C(NCCNCC(O)COc1ccc(O)cc1)N1CCOCC1 (centres undefined) [Xamoterol hemifumarate] | 0.775
34 | CC(N)(Cc1ccc(O)c(O)c1)C(=O)O (centres undefined) [(L) Methyldopa] | 1.04
35 | C#C[C@]1(O)CC[C@H]2[C@@H]3CCc4cc(OC)ccc4[C@H]3CC[C@@]21C [Mestranol] | 1.02
36 | O=C(O)Cc1sc(-c2ccccc2)nc1-c1ccc(Cl)cc1 [Fentiazac] | 1.03
37 | C/C(=C(\CCOP(=O)(O)O)SC(=O)c1ccccc1)N(C=O)Cc1cnc(C)nc1N [Benfotiamine] | 0.999
38 | CCCCNc1ccc(C(=O)OCCN(C)C)cc1 [Tetracaine hydrochloride] | 1.16
39 | CC(=O)N(CC(C)C(=O)O)c1c(I)cc(I)c(N)c1I (centres undefined) [Iocetamic acid] | 0.965
